Consider 40 compounds from PubChem BioAssay (EPA / NIEHS).

Several values for one entry are separate records, joined by “and”; a condition that tells them apart may be missing. Equal entries are not always repeated. Activity calls are given as the source filed them. How the source made its calls: active means hit-call score of the fitted dose curve at least 0.9, where 1 is the maximum; inactive means score below 0.9.

Broadly, the AC50 is the concentration giving half of the maximal activity seen.

The experiment can be described thus: BSK_KF3CT_SRB: Viability Assessment in the BioMAP Diversity Plus: KF3CT Assay (AID 2283069).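 Further: fitted for both signal gain and loss against DMSO baseline.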 The conditions noted are these: primary human keratinocytes with fibroblasts. As for the experimental part:
BSK_KF3CT is a cell-based, multiplexed-readout assay that uses keratinocytes and foreskin fibroblasts, a human skin primary cell co-culture, with measurements taken at 24 hours after chemical dosing in a 96-well plate.BSK_KF3CT_SRB is an assay component measured in the BSK_KF3CT assay. It measures 0.1% sulforhodamine related to cell death using Sulforhodamine staining technology.Data from the assay component BSK_KF3CT_SRB was analyzed into 1 assay endpoint. This assay endpoint, BSK_KF3CT_SRB, was analyzed with bidirectional fitting relative to DMSO as the negative control and baseline of activity. Using a type of viability reporter, gain or loss-of-signal activity can be used to understand changes in the signaling. Furthermore, this assay endpoint can be referred to as a primary readout, because this assay has produced multiple assay endpoints where this one serves a signaling function. To generalize the intended target to other relatable targets, this assay endpoint is annotated to the cell morphology intended target family, where the subfamily is cell conformation.
The levels of cell surface (or secreted, indicated by the prefix "s") biomarker endpoints were measured by ELISA. Overt cytotoxicity to cells in confluent adherent cultures (all systems other than the BT system) was assessed by measuring total protein levels using sulforhodamine B (SRB) staining in parallel cultures at the time of biomarker measurements, indicated as SRB endpoints. For proliferation assays for adherent cell types, individual cell types are cultured at sub-confluence and relative cell numbers quantified by SRB staining at time points optimized for each system (48 h: 3C and CASM3C systems; 72 h: BT and HDF3CGF systems; 96 h: SAg system). SRB was performed by staining cells with 0.1% SRB after fixation with 10% TCA and reading wells at 560 nm.Viability and proliferation of PBMC (T cells) was quantified by Alamar Blue reduction for the SAg and BT systems. For PBMC viability (referred to as PBMC Cytotoxicity within the assay endpoint names), cells were plated (75,000/well in a 96-well plate) and then chemical samples added for 1 h before addition of activators, SEB and TSST-1 (20 ng/mL final concentration each). Cells were incubated for 90 h. Then, Alamar Blue (20 uL/well) (Invitrogen, Cat DAL1100) was added for 6 h, and the plates were read with a fluorescence microplate reader at 546/580 nm (excitation/emission). For PBMC proliferation, cells were plated and activated as above but incubated for only 16 h prior to addition of Alamar Blue. Plates were read after 6 h.
Regarding `Nn1cnnc1`, the result was inactive.

In the case of `NS(=O)(=O)C(F)(F)C(F)(F)C(F)(F)C(F)(F)C(F)(F)C(F)(F)C(F)(F)C(F)(F)F`, the AC50 is 30.1 µM (active) and 45.6 µM (active) and 21.4 µM (active).

As to `O=NN(c1ccccc1)c1ccccc1`, the outcome was inactive.

Take `ClC(Cl)=C(c1ccc(Cl)cc1)c1ccc(Cl)cc1`: the AC50 is 27.9 µM (active).

Take `ClC1=C(Cl)[C@]2(Cl)[C@@H]3[C@@H]4C[C@@H]([C@H]5O[C@@H]45)[C@@H]3[C@@]1(Cl)C2(Cl)Cl`: the outcome was inactive.

In the case of `Cc1cccc(C)c1N`, the result was inactive.

Take `Cc1cc2c3c(c1)C(c1ccccc1)=N[C@@H](NC(=O)c1ccncc1)C(=O)N3CC2`: the outcome was inactive.

With `Cc1ccccc1[N+](=O)[O-]`, the result was inactive.

Consider `C[C@]12CCC(=O)C=C1CC[C@@H]1[C@@H]2CC[C@@]2(C)[C@H]1CC[C@]2(C)O`, for which the result was inactive.

On to `CCC(C)(c1ccc(O)cc1)c1ccc(O)cc1`, for which the outcome was inactive.

Turning to `CCCCCCCCCC[N+](C)(C)CCCCCCCCCC`, the AC50 is 5.41 µM (active).

For the compound `O=S(=O)(O)C(F)(F)C(F)(F)C(F)(F)C(F)(F)F`, the outcome was inactive.

On to `CCCCCCCCOC(=O)c1ccccc1C(=O)OCCCCCCCC`, for which the result was inactive.

With `O=S(=O)(O)C(F)(F)C(F)(F)C(F)(F)C(F)(F)C(F)(F)C(F)(F)F`, the result was inactive.

As for `O=C(O)C(F)(F)C(F)(F)C(F)(F)C(F)(F)C(F)(F)F`, the result was inactive.

On to `O=C(O)C(F)(F)C(F)(F)C(F)(F)C(F)(F)C(F)(F)C(F)(F)C(F)(F)C(F)(F)C(F)(F)F`, for which the AC50 was 33.1 µM (active) and 50.3 µM (active) and 50.8 µM (active).

As for `C1CC2OC2CC1C1CO1` (stereo not given), the result was inactive.

With `COS(=O)(=O)OC`, the result was inactive.

Turning to `ClC1=C(Cl)[C@]2(Cl)[C@@H]3[C@@H](Cl)[C@H]4O[C@H]4[C@@H]3C1(Cl)C2(Cl)Cl`, the result was inactive.

In the case of `c1ccc(-c2ccccc2)cc1`, the outcome was inactive.

Consider `C[C@]12CCC(=O)C=C1CC[C@@H]1[C@@H]2CC[C@]2(C)C(=O)CC[C@@H]12`, for which the outcome was inactive.

With `Oc1ccc(Cl)cc1Cl`, the outcome was inactive.

Turning to `CCC(C)c1cc([N+](=O)[O-])cc([N+](=O)[O-])c1O` (stereo not given), the result was inactive.

As to `Clc1ccc(C(c2ccccc2Cl)C(Cl)(Cl)Cl)cc1` (stereo not given), the AC50 was 21.1 µM (active).

Consider `CN(C)c1nc(=O)n(C2CCCCC2)c(=O)n1C`, for which the outcome was inactive.

For `Cc1ccc(O)c(C)c1`, the outcome was inactive.

As for `CO/C=C(/C(=O)OC)c1ccccc1COc1cccc(C(F)(F)F)n1`, the outcome was inactive.

Consider `CC1=C2C[C@H]3[C@@H](CC=C4C[C@@H](O)CC[C@@]43C)[C@@H]2CC[C@]12O[C@@H]1C[C@H](C)CN[C@H]1[C@H]2C`, for which the result was inactive.

On to `Sc1ccccc1`, for which the result was inactive.

On to `CN(C)CCO`, for which the result was inactive.

Consider `CC(C)C(=O)OCC(C)(C)C(OC(=O)C(C)C)C(C)C` (stereo not given), for which the result was inactive.

For the compound `CCOC(=O)C(O)(c1ccc(Cl)cc1)c1ccc(Cl)cc1`, the result was inactive.

As to `ClC1=C(Cl)[C@]2(Cl)[C@@H]3[C@H]4C[C@H]([C@@H]5O[C@H]45)[C@@H]3[C@@]1(Cl)C2(Cl)Cl`, the outcome was inactive.

As for `CC(c1ccc(O)cc1)(c1ccc(O)cc1)c1ccc(O)cc1`, the AC50 is 29.9 µM (active).

Turning to `Clc1ccc(C(Cl)(Cl)Cl)cc1`, the result was inactive.

Regarding `COc1ccc(O)c(C(C)(C)C)c1`, the result was inactive.

Consider `O=C(NC(=O)c1cc(F)c(F)cc1Cl)Nc1cc(F)ccc1N1CCC(C(=O)O)CC1`, for which the result was inactive.

Turning to `CCSC(=O)N(CC)C1CCCCC1`, the outcome was inactive.

Consider `CC(C)(O)C(=O)Nc1ccc([N+](=O)[O-])c(C(F)(F)F)c1`, for which the outcome was inactive.

For `CC#Cc1cc(C)nc(Nc2ccccc2)n1`, the outcome was inactive.
